Values joined by “and” are separate entries in the source; they are usually repeats but may differ in a detail not shown here. Equal entries are not always repeated. The whole screen tested about 6,400 compounds, of which about 610 (9.5%) were called active. Rule as the data show it: active = activity change below about -70%; inconclusive = no clear call, values can overlap the other calls; inactive = above that. The full list was thinned out, with actives kept by preference. A structure can be active in one record and inactive in another.
Assay: Toxoplasma gondii ME49Luc growth in HeLa cells, luciferase, no IFN-y, primary screen (AID 1259421)
Details: T. gondii ME49Luc in HeLa, 72 h, stronger effect = lower value, concentration not given here
For `O=C(O)CCc1c[nH]c2ccccc12`, the activity change, negative = inhibition was 16.9% (inactive).
For `CN=C(NC#N)Nc1ccc(C2=NNC(=O)CC2C)cc1` (centres undefined), the activity change, negative = inhibition was 27% (inactive) and 4.42% (inactive).
For `O=C(CCc1ccc(O)cc1)c1c(O)cc(O)cc1O[C@@H]1O[C@H](CO)[C@@H](O)[C@H](O)[C@@H]1O`, the activity change, negative = inhibition was 6% (inactive).
With `Brc1cc2c(cc1[C@H]1Nc3ccccc3[C@H]3C=CC[C@H]31)OCO2` (racemic) the activity change, negative = inhibition was 11.8% (inactive).
In the case of `COc1cc(OC)c2c(=O)c(OC)c(-c3ccccc3)oc2c1`, the activity change, negative = inhibition is reported as 43.5% (inactive).
With `CC1=C(SCCO)C(=O)c2ccccc2C1=O` the activity change, negative = inhibition was 29.8% (inactive).
For `CO[C@H]1C=CO[C@@]2(C)Oc3c(C)c(O)c4c(O)c(c5c(nc6cc(C)ccn65)c4c3C2=O)NC(=O)/C(C)=C\C=C[C@H](C)[C@H](O)[C@@H](C)[C@@H](O)[C@@H](C)[C@H](OC(C)=O)[C@@H]1C`, the activity change, negative = inhibition was -17.3% (inactive).
With `CC(=O)OCC(=O)[C@@]1(O)CCC2C3CCC4=CC(=O)C=C[C@]4(C)[C@@]3(Cl)[C@@H](Cl)C[C@@]21C` (some centres undefined) the activity change, negative = inhibition was -0.235% (inactive).
With `CN(CCc1ccc(Cl)c(Cl)c1)CCN1CCCC1` the activity change, negative = inhibition was 14.6% (inactive).
For `CNC(=O)c1ccc2cc([C@]3(O)CCn4cncc43)ccc2c1`, the activity change, negative = inhibition was 9.56% (inactive).
In the case of `[2H]C([2H])([2H])C(O)(CCO[C@@H](C)[C@H]1CC[C@H]2/C(=C/C=C3/C[C@@H](O)C[C@H](O)C3=C)CCC[C@]12C)C([2H])([2H])[2H]`, the activity change, negative = inhibition is reported as 0.514% (inactive).
With `COc1cc(Br)c(Nc2nc(-c3c(C)nc4ncccn34)cs2)c(Br)c1` the activity change, negative = inhibition was 13.9% (inactive).
With `Cn1c(O)c(C2=c3ccccc3=NC2=O)c2ccccc21` the activity change, negative = inhibition was 13.5% (inactive).
With `COc1cc2ncn(-c3cc(OCc4ccccc4C(F)(F)F)c(C(N)=O)s3)c2cc1OC` the activity change, negative = inhibition was -75.1% (active).
With `CCCCCCCCCCCCCCCCCCCCCC(=O)Nc1ccn([C@@H]2O[C@H](CO)[C@@H](O)[C@@H]2O)c(=O)n1` the activity change, negative = inhibition was 8.14% (inactive).
For `CC(C)(c1ccc(O)cc1)c1ccc(O)cc1`, the activity change, negative = inhibition was 6.99% (inactive).
For `CCCOc1ccc2nc(NC(=O)OC)sc2c1`, the activity change, negative = inhibition was 106% (inactive).
For `N#CC(c1ccnc(OCc2ccc(CN3CCOCC3)cc2)n1)c1nc2ccccc2s1` (centres undefined), the activity change, negative = inhibition was -29.2% (inactive).
With `O=C(Nc1ncc(SCCN2CCCC2)s1)[C@]1(c2ccc(S(=O)(=O)C3CC3)cc2)C[C@H]1C1CCCCC1` the activity change, negative = inhibition was -76.3% (active) and -62.6% (inactive).
For `C=CC(=O)Nc1ccccc1`, the activity change, negative = inhibition was -0.419% (inactive).
For `CC(C)(C)NC(=O)N[C@H](C(=O)N1C[C@H]2[C@@H]([C@H]1C(=O)NC(CC1CCC1)C(=O)C(N)=O)C2(C)C)C(C)(C)C` (some centres undefined), the activity change, negative = inhibition was 0.503% (inactive).
For `CN(C)c1nc(N)c(C(=O)Nc2cccnc2)nc1Cl`, the activity change, negative = inhibition was 157% (inactive) and 219% (inactive).
For `CCCC(O)C(CC)CO` (centres undefined), the activity change, negative = inhibition was 5.56% (inactive).
In the case of `Cc1ccc2c(Cl)cc(Cl)c(O)c2n1`, the activity change, negative = inhibition is reported as -84% (active).
With `Cn1c(C#N)ccc1-c1ccc2c(c1)C(C)(C)OC(=S)N2` the activity change, negative = inhibition was -80.3% (active).
With `CCCCCCCCCCCCCCCC(=O)OC1C(SC)OC(C(NC(=O)C2CC(CCC)CN2C)C(C)Cl)C(O)C1O` (centres undefined) the activity change, negative = inhibition was -9.26% (inactive).
In the case of `FC(F)(F)C(F)(F)C(F)(F)C(F)(F)C(F)(F)C(F)(F)C(F)(F)C(F)(F)Br`, the activity change, negative = inhibition is reported as 2.95% (inactive).
With `NC(=NCCCCCCN=C(N)/N=C(\N)Nc1ccc(Cl)cc1)/N=C(\N)Nc1ccc(Cl)cc1` the activity change, negative = inhibition was -58% (inactive).
For `O=C(O)CN1CCN(CC(=O)O)CCN(CC(=O)O)CCN(CC(=O)O)CC1`, the activity change, negative = inhibition was 0.0247% (inactive).
For `COc1cc2c(cc1OC)CC(=O)N(CCCN(C)C[C@@H]1Cc3cc(OC)c(OC)cc31)CC2`, the activity change, negative = inhibition was 13.9% (inactive).
For `Cc1ccc([N+](=O)[O-])cc1S(=O)(=O)N(C)C`, the activity change, negative = inhibition was 16.2% (inactive) and 6.9% (inactive).
In the case of `O=C(NCC(=O)N1CC[C@H](NC2CCC(O)(c3ccc(-c4ncccn4)cn3)CC2)C1)c1cccc(C(F)(F)F)c1` (some centres undefined), the activity change, negative = inhibition is reported as 13.2% (inactive).
In the case of `O=C(c1ccc(OCCCc2cnc[nH]2)cc1)C1CC1`, the activity change, negative = inhibition is reported as 31.1% (inactive).
With `Cc1cc(CC(C)CC(C)(C)C)n(O)c(=O)c1` (centres undefined) the activity change, negative = inhibition was -84.1% (active).
In the case of `COC(=O)C1=C(C)NC(C)=C(C(=O)OC/C=C/c2ccccc2)C1c1cccc([N+](=O)[O-])c1` (centres undefined), the activity change, negative = inhibition is reported as -14.8% (inactive).
In the case of `CCNC(=O)c1noc(-c2cc(C(C)C)c(O)cc2O)c1-c1ccc(CN2CCOCC2)cc1`, the activity change, negative = inhibition is reported as -87.9% (active).
With `CC(C)n1c(/C=C/[C@@H](O)C[C@@H](O)CC(=O)O)c(-c2ccc(F)cc2)c2ccccc21` the activity change, negative = inhibition was -79.8% (active) and 10.3% (inactive).
In the case of `COc1cc(N2CCC(N3CCN(C)CC3)CC2)ccc1Nc1ncnc(Nc2ccccc2S(=O)(=O)C(C)C)n1`, the activity change, negative = inhibition is reported as -35.3% (inactive).
For `Cc1occc(=O)c1CC=O`, the activity change, negative = inhibition was 1.36% (inactive).
In the case of `CC(C)(C)NCC(O)COc1cccc2c1CCCC2=O` (centres undefined), the activity change, negative = inhibition is reported as 12.5% (inactive) and -6.73% (inactive).
For `Cn1cc(C(=O)[C@@H]2CCc3nc[nH]c3C2)c2ccccc21`, the activity change, negative = inhibition was 3.43% (inactive).
In the case of `CCC1OC(=O)[C@H](C)C(=O)[C@H](C)[C@@H](OC2O[C@H](C)C[C@H](N(C)C)[C@H]2O)[C@](C)(OC)C[C@@H](C)C(=O)[C@@H](C)[C@@H]2N(CCCCn3cnc(-c4cccnc4)c3)C(=O)O[C@]12C` (some centres undefined), the activity change, negative = inhibition is reported as -0.624% (inactive).
For `O=C1Nc2ccc(Br)cc2/C1=C/c1cc2c([nH]1)CCCC2`, the activity change, negative = inhibition was 13.6% (inactive).
With `CC(=O)O[C@]1(C(C)=O)CCC2C3C=C(C)C4=CC(=O)CCC4(C)C3CCC21C` (some centres undefined) the activity change, negative = inhibition was 4.78% (inactive) and -4.91% (inactive).
For `CCc1ccc(C(=O)C(C)CN2CCCCC2)cc1` (centres undefined), the activity change, negative = inhibition was 8.8% (inactive) and 14.4% (inactive).
For `COc1ccc(CCN(C)CCCOc2ccc(S(=O)(=O)c3c(C(C)C)c4ccccc4n3C)cc2)cc1OC`, the activity change, negative = inhibition was -76.5% (active).
With `CC(C)c1ccc2c(c1)CCC1[C@](C)(CN)CCC[C@]21C` (some centres undefined) the activity change, negative = inhibition was 3.16% (inactive).
With `O=S(=O)(c1ccccc1)c1cnc2c(N3CCNCC3)cccc2c1` the activity change, negative = inhibition was 8.53% (inactive).
With `CC[C@]12CCCN3CCc4c(n(c5ccccc45)[C@](O)(C(=O)OC)C1)[C@@H]32` the activity change, negative = inhibition was 8.44% (inactive) and 5.97% (inactive).
With `CCCCCCCC/C=C/C(=O)O` the activity change, negative = inhibition was 1.14% (inactive).
With `COC1C=COC2(C)Oc3c(C)c(O)c4c(c3C2=O)C2(C=C(NC(=O)/C(C)=C\C=C/C(C)C(O)C(C)C(O)C(C)C(OC(C)=O)C1C)C4=O)OCC(=O)O2` (centres undefined) the activity change, negative = inhibition was -2.28% (inactive).
For `CC(C)C(=O)OC[C@H]1O[C@@H](n2ccc(N)nc2=O)[C@](C)(F)[C@@H]1OC(=O)C(C)C`, the activity change, negative = inhibition was 23.1% (inactive).
In the case of `Nc1cc(C(F)(F)F)c(-c2cc(N3CCOCC3)nc(N3CCOCC3)n2)cn1`, the activity change, negative = inhibition is reported as -70.3% (active).
With `CC(CSC(=O)c1ccccc1)C(=O)N1C[C@@H](Sc2ccccc2)C[C@H]1C(=O)O` (some centres undefined) the activity change, negative = inhibition was 5.4% (inactive).
For `COc1ccc2c(c1OC)C(=O)OC2[C@H]1c2c(cc3c(c2OC)OCO3)CCN1C` (some centres undefined), the activity change, negative = inhibition was 10.4% (inactive).
In the case of `COc1cc(N)c(Cl)cc1C(=O)N[C@@H]1CCN(CCCOc2ccc(F)cc2)C[C@@H]1OC`, the activity change, negative = inhibition is reported as 6.27% (inactive).
In the case of `COc1cccc(OC)c1-c1ccc(C[C@H](NC(=O)c2c(Cl)cccc2Cl)C(=O)O)cc1`, the activity change, negative = inhibition is reported as 4.91% (inactive).
With `O=C1c2ccccc2S(=O)(=O)N1CCCN1CCN(c2ncccn2)CC1` the activity change, negative = inhibition was 6.33% (inactive).
With `O=C(O)c1ccc2c(c1)OCO2` the activity change, negative = inhibition was 16% (inactive).
In the case of `Oc1c(Cl)cc(Cl)cc1Sc1cc(Cl)cc(Cl)c1O`, the activity change, negative = inhibition is reported as -82.5% (active) and -6.64% (inactive).
With `CCC(C(N)=O)c1ccccc1` (centres undefined) the activity change, negative = inhibition was -4.72% (inactive).
For `Cn1c2ccccc2c2c3c(c4c5ccccc5n(CCC#N)c4c21)CNC3=O`, the activity change, negative = inhibition was -94.9% (active).
In the case of `CN1CCN(C2Cc3ccccc3Sc3ccc(Cl)cc32)CC1` (centres undefined), the activity change, negative = inhibition is reported as 7.98% (inactive).
For `O=C1c2cccc(O)c2C(=O)c2c(O)cccc21`, the activity change, negative = inhibition was 3.71% (inactive) and 0.722% (inactive).
For `CC(=O)N[C@H]1[C@H]([C@H](O)[C@H](O)CO)OC(C(=O)O)=C[C@@H]1N=C(N)N`, the activity change, negative = inhibition was 10.9% (inactive).
With `COc1cccc(CCc2ccccc2OCC[C@@H]2C[C@@H](O)CN2C)c1` the activity change, negative = inhibition was -6.08% (inactive) and -38.5% (inactive).
For `COC(=O)Nc1nc2ccc(C(=O)c3cccs3)cc2[nH]1`, the activity change, negative = inhibition was -78.8% (active) and -71.2% (active).
For `CCCCCCCCCCCC[N+](C)(C)CCOc1ccccc1`, the activity change, negative = inhibition was 14.1% (inactive).
For `Cc1ccc(CC2(O)CCN(CCOc3ccc(O)cc3)CC2)cc1`, the activity change, negative = inhibition was -6.15% (inactive) and -9.12% (inactive).
For `OC[C@H]1O[C@H](O)C[C@@H](O)[C@@H]1O`, the activity change, negative = inhibition was -36.7% (inactive).
For `C[C@H](CCC(=O)O)[C@@H]1CC[C@H]2[C@@H]3CC[C@@H]4C[C@H](O)CC[C@]4(C)[C@H]3CC[C@@]21C`, the activity change, negative = inhibition was 11.8% (inactive).
In the case of `CC[C@@H](CO)Nc1nc(NCc2ccccc2)c2ncn(C(C)C)c2n1`, the activity change, negative = inhibition is reported as -3.07% (inactive).
With `COc1ccccc1S(=O)(=O)Nc1ccc2c(c1)CN(C)C(=O)N2` the activity change, negative = inhibition was 28.4% (inactive).
With `O=C(O)COc1ccc(OCCNC[C@@H](O)COc2ccccc2)cc1` the activity change, negative = inhibition was 0.151% (inactive).
